Records with an inconclusive call do not appear. Where a call stands in place of a potency, no number is given. Unmarked numbers belong to inactive results. The source made the active and inactive calls. Calls come from the whole dose curve; as a rule, active = well fitted curve in the direction sought with a large enough effect; inconclusive = small, poorly fitted or top-dose-only effect, or another doubt; inactive = no such curve, though single readings can be large; an effect the other way counts as inactive or inconclusive.
Experiments:
[1] = qHTS to identify inhibitors of the type 1 interferon - major histocompatibility complex class I in skeletal muscle: primary screen against the NCATS Pharmaceutical Collection (AID 1347407);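 note: luminescence of HiBiT knocked into endogenous HLA-B as interferon-induced MHC class I level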; note: potency is the fitted concentration of half-maximal effect
Procedure, shortened: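 Compounds […] were added to CRISPR-engineered HLA-B-HiBiT C25cl48 human myoblasts with 4.0 ng/ml IFN-beta. After 24 hrs at 37 C, cells were lysed and HiBiT luminescence measured.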

[2] = biological target: Protein phosphatase 1D (Homo sapiens) (UniProt O15297); experiment: RapidFire Mass Spectrometry qHTS Assay for Modulators of WT P53-Induced Phosphatase 1 (WIP1) (AID 1347424);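 note: amount of dephosphorylated VEPPL-S-QETFS peptide product formed by WIP1; series mostly up to about 63 µM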
Sequence of Protein phosphatase 1D (Homo sapiens) (O15297 whole entry, looked up): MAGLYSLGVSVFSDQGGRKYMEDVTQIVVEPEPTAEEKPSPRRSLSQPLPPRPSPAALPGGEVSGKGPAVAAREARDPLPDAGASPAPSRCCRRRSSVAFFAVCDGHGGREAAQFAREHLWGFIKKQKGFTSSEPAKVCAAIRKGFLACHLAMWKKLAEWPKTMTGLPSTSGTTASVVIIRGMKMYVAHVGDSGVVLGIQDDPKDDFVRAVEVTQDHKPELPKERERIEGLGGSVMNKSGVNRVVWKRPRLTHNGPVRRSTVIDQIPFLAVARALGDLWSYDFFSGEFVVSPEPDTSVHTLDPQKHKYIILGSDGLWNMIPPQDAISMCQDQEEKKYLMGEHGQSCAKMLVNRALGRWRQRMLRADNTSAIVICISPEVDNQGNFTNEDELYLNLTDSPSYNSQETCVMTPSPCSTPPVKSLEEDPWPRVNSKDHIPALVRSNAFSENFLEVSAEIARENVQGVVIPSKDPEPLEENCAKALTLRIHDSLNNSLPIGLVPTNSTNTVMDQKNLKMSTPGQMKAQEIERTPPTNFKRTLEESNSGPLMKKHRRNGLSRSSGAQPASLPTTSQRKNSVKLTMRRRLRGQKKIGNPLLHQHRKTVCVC
Procedure, shortened: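 10 nM WIP1 preincubated with compounds 1 hr at room temperature in pH 7.5 Tris buffer with 30 mM MgCl2, 1 mM TCEP; 2 uM VEPPL-pS-QETFS phosphopeptide for 5 min, formic acid quench; dephosphorylated product quantified by RapidFire MS against labelled standard.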

[3] = biological target: Protein phosphatase 1D (Homo sapiens) (UniProt O15297); experiment: Rhodamine-PBP qHTS Assay for Modulators of WT P53-Induced Phosphatase 1 (WIP1) (AID 1347425)
Procedure, shortened: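 Steps: enzyme with Rh-PBP sensor and compounds, room-temperature incubation of 1 hr, baseline read, addition of VEPPL-pS-QETFS (10 uM final), kinetic fluorescence reads at 525/598 nm. Activity equals final minus baseline signal.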

[4] = Primary qHTS for inhibitors of La Crosse Virus (LACV) - induced cell death in SH-SY5Y cells (AID 1508616);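 note: top concentration of the series differs between compounds; higher means more rescue of cells from virus-induced death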
Procedure, shortened: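 SH-SY5Y cells (6000/well) plated 24 h, then given compounds by pin transfer and LACV at 0.01 MOI for 6 days at 37C. Viability measured by ATPLite luminescence, normalized to infected DMSO and uninfected DMSO.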

Structure (SMILES) | Potency [1] | Potency [2] | outcome [3] | Potency [4] | activity change, negative = inhibition [1] | activity change, negative = inhibition [2] | activity change, negative = inhibition [3] | activity change [4]
CC(=O)OCC(=O)[C@@]1(O)CC[C@H]2[C@@H]3CCC4=CC(=O)C=C[C@]4(C)[C@H]3[C@@H](O)C[C@@]21C | inactive | inactive | inactive | inactive |  |  |  | 
COc1cc(N)c(Cl)cc1C(=O)NC1CCN(CCCOc2ccc(F)cc2)CC1OC (centres undefined) | inactive | inactive | inactive | inactive |  |  |  | 
CC1(C)O[C@@H]2[C@@H](CO[C@@]3(COS(N)(=O)=O)OC(C)(C)O[C@@H]23)O1 | inactive | inactive | inactive | inactive |  |  |  | 
O=C1OC2(c3ccc(O)cc3Oc3cc(O)ccc32)c2ccccc21 | inactive | inactive | inactive | inactive |  |  |  | 
CN1CCC(=C2c3ccccc3Sc3ccccc32)CC1 | inactive | inactive | inactive | inactive |  |  |  | 
CCN(CC)C(=O)/C(C#N)=C/c1cc(O)c(O)c([N+](=O)[O-])c1 | inactive | inactive | inactive | inactive |  |  |  | 
NC[C@H]1O[C@H](O[C@H]2[C@H](O[C@@H]3O[C@H](CO)[C@@H](O)[C@H]3O)C(O)[C@H](N)C[C@@H]2N)[C@H](N)[C@@H](O)[C@@H]1O (some centres undefined) |  |  |  |  | -10.7% [at 9.18 µM] | 6.77% [at 12.6 µM] | 17.3% [at 11.5 µM] | -8.96% [at 0.858 µM]
Cc1c(C)n(Cc2ccccc2)c2ccc(C(=O)OCCN(C)C)cc12 | inactive | inactive | inactive | inactive |  |  |  | 
CC(C)(C(=O)c1cccnc1)c1cccnc1 | inactive | inactive | inactive | inactive |  |  |  | 
Cc1cc(O)c(C(C)C)cc1Cl | inactive | inactive | inactive | inactive |  |  |  | 
CCCCOc1cc(C(=O)NCCN(CC)CC)c2ccccc2n1 | inactive | inactive | inactive | inactive |  |  |  | 
O=C(CCN1CCC(c2ccccc2)C1)c1ccc2c(c1)OCCO2 (centres undefined) | inactive | inactive | inactive | inactive |  |  |  | 
CCOC(=O)COc1ccc2c(C)c(CCN(CC)CC)c(=O)oc2c1Cl | 21 µM (active) | inactive | inactive | inactive |  |  |  | 
NC(CO)(CO)CO | inactive | inactive | inactive | inactive |  |  |  | 
OC(CCN1CCCCC1)(c1ccccc1)c1ccccc1 | inactive | inactive | inactive | inactive |  |  |  | 
CCN(CCCc1ccccc1)CCCc1ccccc1 | inactive | inactive | inactive | inactive |  |  |  | 
N[C@@H](CCC(=O)N[C@@H](CS)C(=O)NCC(=O)O)C(=O)O | inactive | inactive | inactive | inactive |  |  |  | 
NC(=O)C(=O)N/N=C/c1ccc([N+](=O)[O-])o1 | inactive | inactive | inactive | inactive |  |  |  | 

Structure (SMILES) | Potency [1] | Potency [2] | outcome [3] | Potency [4] | activity change, negative = inhibition [1] | activity change, negative = inhibition [2] | activity change, negative = inhibition [3] | activity change [4]
CCCCCCCCCCCCCCCCOP(=O)([O-])OCC[N+](C)(C)C | inactive | inactive | inactive | inactive |  |  |  | 
CC(C)n1nc(-c2cc3cc(O)ccc3[nH]2)c2c(N)ncnc21 | 4.7 µM (active) | inactive | inactive | inactive |  |  |  | 
O=C(COc1ccc(Cl)cc1)N1CCN(Cc2ccc3c(c2)OCO3)CC1 | inactive | inactive | inactive | inactive |  |  |  | 
NC(=O)c1cc[n+](CC2=C(C(=O)[O-])N3C(=O)[C@@H](NC(=O)Cc4cccs4)[C@H]3SC2)cc1 | inactive | inactive | inactive | inactive |  |  |  | 
O=C1OC(c2ccc(O)cc2)(c2ccc(O)cc2)c2ccccc21 | inactive | inactive | inactive | inactive |  |  |  | 
Cc1c(C(C)C)c(=O)n(-c2ccccc2)n1C | inactive | inactive | inactive | inactive |  |  |  | 
O=C(OCC(O)CO)c1ccccc1Nc1ccnc2cc(Cl)ccc12 (centres undefined) | inactive | inactive | inactive | inactive |  |  |  | 
C[C@@H]1C[C@H]2[C@@H]3CCC4=CC(=O)C=C[C@]4(C)[C@@]3(F)[C@@H](O)C[C@]2(C)[C@H]1C(=O)CO | inactive | inactive | inactive | inactive |  |  |  | 
CC(Cc1cccc(C(F)(F)F)c1)NCCOC(=O)c1ccccc1 (centres undefined) | inactive | inactive | inactive | inactive |  |  |  | 
Cc1nc2n(c(=O)c1CCN1CCC(c3noc4cc(F)ccc34)CC1)CCC[C@H]2O | inactive | inactive | inactive | inactive |  |  |  | 
NC[C@H]1O[C@H](O[C@H]2[C@H](O)[C@@H](O[C@H]3O[C@H](CO)[C@@H](O)[C@H](N)[C@H]3O)[C@H](N)C[C@@H]2N)[C@H](N)[C@@H](O)[C@@H]1O | inactive | inactive | inactive | inactive |  |  |  | 
NCCc1ccn[nH]1 | inactive | inactive | inactive | inactive |  |  |  | 
CC(C)COC(=O)c1ccc(N)cc1 | inactive | inactive | inactive | inactive |  |  |  | 
C=CCc1ccc(O)c(OC)c1 | inactive | inactive | inactive | inactive |  |  |  | 
CC1(C)OC[C@@H](COC(=O)CCc2ccc(OC[C@@H](O)CNCCNC(=O)N3CCOCC3)cc2)O1 | inactive | inactive | inactive | inactive |  |  |  | 
C[C@H](O)C(=O)Nc1c(I)c(C(=O)NC(CO)CO)c(I)c(C(=O)NC(CO)CO)c1I | inactive | inactive | inactive | inactive |  |  |  | 
CC1(C)O[C@@H]2C[C@H]3[C@@H]4C[C@H](F)C5=CC(=O)CC[C@]5(C)[C@H]4[C@@H](O)C[C@]3(C)[C@]2(C(=O)CO)O1 | inactive | inactive | inactive | inactive |  |  |  | 
COc1cccc(OC)c1C(=O)N[C@@H]1C(=O)N2[C@@H]1SC(C)(C)[C@@H]2C(=O)O | inactive | inactive | inactive | inactive |  |  |  | 

Source: PubChem BioAssay (NCATS)
